# The list is not random: actives were taken first. Their share in the collection is about 12%.
# HP1b chromo inh = HTS for Inhibitors of HP1-beta Chromodomain Interactions with Methylated Histone Tails | Chromobox protein homolog 1 (Homo sapiens), P83916 | Potency, µM (series often up to 114 µM), for the others: at the highest dose activity change, negative = inhibition, most hits filed as inhibitors | 0.56% of 390,000 active | AlphaScreen HP1-beta / biotin-H3K9me3 peptide binding; further: nearly all actives have a fitted effect of over 70% in size
# Target sequence (P83916 whole entry, looked up): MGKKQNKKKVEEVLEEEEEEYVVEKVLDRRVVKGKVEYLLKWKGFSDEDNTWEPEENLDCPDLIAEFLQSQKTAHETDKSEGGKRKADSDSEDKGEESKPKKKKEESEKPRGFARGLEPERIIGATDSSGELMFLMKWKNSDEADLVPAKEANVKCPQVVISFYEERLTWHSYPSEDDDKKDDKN
#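 Compound inhibition of the preformed complex between 50 nM HP1-beta and 50 nM biotinylated H3K9me3 peptide was read by AlphaScreen. Buffer was PBS pH 7.4 with 0.01% Tween-20. Incubations ran 30 min at room temperature, with 10 ug/mL donor/acceptor beads.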
# G9a block = qHTS Assay for Inhibitors of Histone Lysine Methyltransferase G9a; AID 504332, 2011; G9a H3K9 monomethylation, AlphaScreen, 2 h; 8.8% of 350,000 active; Histone-lysine N-methyltransferase EHMT2 (Homo sapiens), Q96KQ7; Potency, µM (highest dose often 102 µM), for the others: at the top dose activity, negative = inhibition, actives largely listed as inhibitors; further: on the % scale 0 is the no-effect control and ±100 the full control effect; nearly all actives have a fitted effect of over 75% in size
# Target sequence (Q96KQ7 913-1193 limits assumed): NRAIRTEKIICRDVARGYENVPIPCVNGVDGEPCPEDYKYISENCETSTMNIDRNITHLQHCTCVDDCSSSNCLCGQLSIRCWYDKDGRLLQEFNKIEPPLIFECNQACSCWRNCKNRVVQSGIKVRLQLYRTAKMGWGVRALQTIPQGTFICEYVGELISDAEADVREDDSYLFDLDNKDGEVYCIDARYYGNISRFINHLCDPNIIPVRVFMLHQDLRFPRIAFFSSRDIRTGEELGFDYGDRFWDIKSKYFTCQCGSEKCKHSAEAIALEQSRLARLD
#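 Compounds were preincubated with 20 nM G9a for 15 min, after which biotinylated H3K9 peptide (500 nM) and SAM (20 uM) started a 2 h room-temperature reaction. Monomethylated product was quantified by antibody-based AlphaScreen chemiluminescence.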
# JMJD2A Tudor = qHTS Assay for Inhibitors of JMJD2A-Tudor Domain; Potency, µM (highest dose often 114 µM), for inactives: at the highest dose activity change, negative = inhibition, most hits filed as inhibitors; 4.4% of 390,000 active; AlphaScreen JMJD2A-Tudor / H3K4me3 peptide binding; Lysine-specific demethylase 4A (Homo sapiens), O75164; further: on the % scale 0 is the no-effect control and ±100 the full control effect; nearly all actives have a fitted effect of over 50% in size
# Sfp inh = qHTS Assay for Inhibitors of Bacillus subtilis Sfp phosphopantetheinyl transferase (PPTase); 4'-phosphopantetheinyl transferase ffp (Bacillus subtilis), Q9F4F7; Biochemical Sfp PPTase activity, qHTS; Potency, µM, inactives show largest response in the series, negative = inhibition, usual class: inhibitors; 3.5% of 310,000 active; AID 1490, 2009;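 further: the enzyme is Sfp with the accession as filed and its product quenches rhodamine fluorescence; 0% = enzyme reaction without inhibitor and -100% = no enzyme wells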
#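 Fluorescence-quenching assay with 15 nM Sfp, 5 uM rhodamine-CoA and 12.5 uM BHQ-2-labelled ybbR peptide in pH 7.6 Hepes/MgCl2 buffer. Enzyme was pre-incubated with compound for 15 min at room temperature. Rate was taken from the 30-min fluorescence change (525/598 nm).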
# BAZ2B inh = qHTS Assay for Inhibitors of BAZ2B. Potency, µM (top dose mostly 114 µM), inactives show top-dose activity change, negative = inhibition, most hits filed as inhibitors. AID 504333, 2011. AlphaScreen BAZ2B-H3K14Ac peptide displacement. Bromodomain adjacent to zinc finger domain protein 2B (Homo sapiens), Q9UIF8. 4.4% of 360,000 active; further: on the % scale 0 is the no-effect control and ±100 the full control effect; nearly all actives have a fitted effect of over 60% in size
#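 Inhibition is scored as reduced AlphaScreen emission. The BAZ2B/b-H3(5-23)K14Ac complex (50 nM each) in PBS pH 7.4, 0.01% Tween-20 meets compound (up to 110 uM) for 30 min at RT before bead addition.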
# PLK1 PBD block = qHTS for Inhibitors of PLK1-PDB (polo-like kinase 1 - polo-box domain): Primary Screen | Plk1 PBD binding of FITC phosphopeptide, fluorescence polarization | Potency, µM, for the others: max response, negative = inhibition, actives largely listed as inhibitors | 2.8% of 360,000 active | AID 720504, 2013; further: series mostly up to about 57 µM; on the % scale 0 is the no-effect control and ±100 the full control effect; nearly all actives have a fitted effect of over 65% in size
# Starred values were filed as active, the others as inactive; u = inconclusive; x = no result given; ! = repeats disagree; [ ] = remark or other dose. The call rests on the fitted dose curve; in most records, active means well fitted curve in the direction sought with a large enough effect; inconclusive means small, poorly fitted or top-dose-only effect, or another doubt; inactive means no such curve, though single readings can be large; an effect the other way counts as inactive or inconclusive. Potency means the concentration at half of the fitted maximal effect.
SMILES,HP1b chromo inh,G9a block,JMJD2A Tudor,Sfp inh,BAZ2B inh,PLK1 PBD block
O=c1c2ccccc2nc2c3ccccc3c(NCc3ccccn3)nn12,42.9%,31.6µM*,u,3.8%,50.1µM*,-26.8%
CSc1ccc(C(=O)c2[nH]c(=O)[nH]c2C)cc1,11.2%,10.6µM*!,-23.0%,-11.8%,-1.0%,u
COc1ccc(NC(=S)NC23CN4CN(CN(C4)C2)C3)c(OC)c1,-4.4%,u,-31.5%,-3.1%,-6.9%,-14.2%
COc1ccc(CCNC(=O)Cn2c(=O)n(Cc3ccco3)c(=O)c3ccc(Cl)cc32)cc1OC,57.6%,u,-11.6%[11.4 µM],u,-11.6%,-26.6%
CCNC(=O)C1(C)CCN(C(=O)c2cc(F)ccc2C)C1 (stereo not given),x,x,x,x,x,-7.5%
CN(C)c1ccc(C(=O)Nc2sc(Nc3ccccc3)nc2C(N)=O)cc1,15.4%[57 µM],-18.0%[59 µM],-22.4%,x,-1.5%,x
O=C(/C=C/c1ccc(Cl)c(C(F)(F)F)c1)N1CCN(c2ccccn2)CC1,4.4%,3.8%,-3.5%,5.8%,-7.0%,-8.9%
O=[N+]([O-])c1ccccc1S(=O)(=O)NCc1cccnc1,-5.1%,-8.4%[12.7 µM],-11.3%[11.4 µM],7.9%,-10.0%,26.7µM*
Cc1cccc(CNc2cc(-c3ccc(N(C)C)cc3)ncn2)c1,x,x,x,-28.2%,x,x
O=C(Cc1ccccc1)Nc1c(C(=O)N2CCN(c3ccc(F)cc3)CC2)oc2ccccc12,-5.7%,-28.5%[59 µM],-20.7%,x,-20.3%[57.1 µM],x
COc1ccc(C(=O)Nc2sc3c(c2C#N)CCN(C(C)=O)C3)cc1,31.5%,50.1µM*,-6.9%,-11.2%,x,-3.3%
CN(c1ccccc1)S(=O)(=O)c1nnc(NC(=O)COc2ccccc2)s1,50.1%,u,-25.5%,12.7%,-25.3%,-9.9%
Cc1ccc(-c2[nH]ncc2CN2CCN(C(=O)c3cccs3)CC2)cc1C,3.8%,x,u,-10.4%,u,-2.3%
Cc1cccc(OCC(=O)NC(=S)N2CCCc3ccccc32)c1,u,11.2µM*,50.1µM*,79.4µM*,44.7µM*,-15.0%
O=C(CCN1CCCCC1=O)NC1CCCc2c1cnn2-c1ccccc1F (stereo not given),-2.3%,-2.9%,-13.0%,15.3%,-1.4%[57.1 µM],-28.5%
Cc1sc(-c2ccccn2)nc1OC(=O)c1ccc(F)cc1F,29.8%,10µM*,-7.2%,15.8µM*,79.4µM*,-10.6%
O=C(Nc1nnc(S(=O)(=O)N2CCOCC2)s1)c1ccccc1Br,25.2%,79.4µM*,-5.6%,2.4%,-3.8%,-16.5%
CC(=O)N1CCN(CCN=CC2=C(O)CC(c3cccs3)CC2=O)CC1 (stereo not given),39.9%,50.1µM*,-0.7%,-0.8%,8.8%,-0.6%
Cc1[nH]n(-c2ccccc2)c(=S)c1C=NCCCN=Cc1c(C)[nH]n(-c2ccccc2)c1=S,14.1µM*,1.78µM*,2µM*,-96.2%,u,16.8µM*
Cc1nc(N)sc1-c1csc(N(C)c2ccc(O)cc2)n1,-53.8%,44.7µM*,56.2µM*,5.7%,-69.0%,-9.3%
COC(=O)C1=C2SC(C)C(=O)N2C(N)=C(C#N)C1c1ccc(OC)c(OC)c1 (stereo not given),8.6%,u,-29.4%,35.5µM*,-37.4%,-15.1%
Cc1cc(Cl)ccc1OCCn1cncn1,40.1%,2.8%,-2.1%,-1.2%,-0.9%,4.4%

# Assay outcomes: PubChem BioAssay, National Center for Advancing Translational Sciences (NCATS)
